From PubChem BioAssay (NCI)
The panel holds about 79,000 compounds, 15% with a hit somewhere; the sample as a whole holds those more often. Activity calls are given as the source filed them. No stated cut-off is given here; in the data, active means growth inhibition above about 70%; inactive means the rest.

Assay: NCI Yeast Anticancer Drug Screen. Data for the cln2 rad14 strain (AID 165);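 further: 0% = growth equal to vehicle treated cultures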
Conditions: S. cerevisiae cln2 rad14 strain, at 50.0 µM, stronger effect = higher value
Experimental: Growth inhibition of yeast strains with defined genetic alterations is measured as a screen for potential anti-cancer activity. Selected strains with alterations in DNA damage repair or cell cycle control were exposed to compounds and growth inhibition was measured relative to vehicle treated controls. The strain used in this assay is cln2 rad14

Row | Compound | growth inhibition
1 | CC1CN(C(=O)OCC23COC4(C)CCC(C)(OC2)N34)CC(C)O1 (stereo not given) | 13.4% (inactive)
2 | CSCCC(Nc1ncnc2nc[nH]c12)C(=O)O (stereo not given) | -12.7% (inactive)
3 | c1ccc2cc(N=NNc3ccc4ccccc4c3)ccc2c1 | -30.6% (inactive)
4 | NC(CCC(=O)NC(CSSCCCCS(=O)O)C(=O)NCC(=O)O)C(=O)O (stereo not given) | -10.2% (inactive)
5 | O=[N+]([O-])c1ccc(-c2nnn(Cc3ccco3)c2N2CCCCC2)cc1 | 84.2% (active)
6 | c1ccc(C2c3ccccc3-c3ncnc(N4CCCCC4)c32)cc1 (stereo not given) | 15.1% (inactive)
7 | CCCCC(C=O)(CC)CCC#N (stereo not given) | -17.9% (inactive)
8 | CCOC(=O)c1[nH]n(-c2ccccc2)c(=O)c1C=NC(=S)c1cccnc1 | 20.2% (inactive)
9 | CC(=O)NC(Cc1ccc(C)cc1)C(=O)O (stereo not given) | -3.5% (inactive)
10 | O=C1C=CC2(CC=CCC2)CC1 (stereo not given) | -23.4% (inactive)
11 | CC(C)=CCc1ccc2c(c1)CCCN2C | -47% (inactive)
12 | COc1ccc(-c2nnc(-c3ccc(OC)cc3)nn2)cc1 | -11.8% (inactive)
13 | Cc1cc2sc(C)[n+](CCCOS(=O)(=O)[O-])c2cc1C | 36.3% (inactive)
14 | O=[N+]([O-])c1ccc(-c2ccc(-c3ccccc3)cc2)cc1 | -15.4% (inactive)
15 | CCCCCCCCCCCCCCCCCC(=O)c1ccc(OC)c(OC)c1 | -37.5% (inactive)
16 | COc1ccc(NC(=O)CC(=O)N/N=C(/C)c2cc3cc(N=Nc4ccccc4Cl)ccc3oc2=O)cc1 | 34% (inactive)
17 | C=C(C)C#CC(O)(C(=O)OC1CCN(C)CC1)C(C)C (stereo not given) | 7.2% (inactive)
18 | COc1ccc(N)c(C(=O)CCNC(C)=O)c1 | -7.05% (inactive)
19 | CC(Oc1ccccc1)C(=O)NNC(=O)OC(C)(C)C (stereo not given) | -0.75% (inactive)
20 | COc1ccc2ncc(COC(=O)Nc3ccccc3)c(COC(=O)Nc3ccccc3)c2c1 | 5.65% (inactive)

Row | Compound | growth inhibition
21 | O=S1(=O)CC(N2CCCCC2)C=C(c2ccccc2)O1 (stereo not given) | 15.2% (inactive)
22 | CCOc1ccc(N=Cc2c3ccccc3nc3ccccc23)cc1 | 25.9% (inactive)
23 | O=C(O)c1cc(C(=O)O)cc(N(CCO)CCO)c1 | -17.6% (inactive)
24 | O=[N+]([O-])c1cc2no[n+]([O-])c2cc1N1CCOCC1 | 98.4% (active)
25 | NC(=S)NNCC(=O)CC(O)(C(F)(F)F)C(F)(F)Cl (stereo not given) | -21.9% (inactive)
26 | CC1(c2ccc(Cl)s2)NC(=O)NC1=O (stereo not given) | -45.8% (inactive)
27 | O=C(c1ccc(Cl)c(Cl)c1)N1CCCCC1 | -48.5% (inactive)
28 | O=C(O)c1ccc(C(=O)c2ccccc2)c(C(=O)O)c1 | -8.7% (inactive)
29 | O=C(O)C(O)C(O)C(O)C(O)C(O)CO.[NH-]C1CCCCC1[NH-].[Pt+2] (stereo not given) | 7.4% (inactive)
30 | CCC(O)C(O)(c1ccccc1)c1ccccc1 (stereo not given) | -2.75% (inactive)
31 | O=C(Nc1ccccc1Cl)c1ccccc1O | -48.6% (inactive)
32 | CCC(Nc1nncs1)Nc1nncs1 | -20.9% (inactive)
33 | Cc1c(C=O)cc(-c2ccccc2)n1C | -8.45% (inactive)
34 | NC(Cc1c[nH]c2ccc([N+](=O)[O-])cc12)C(=O)O (stereo not given) | 2.45% (inactive)
35 | O=C(O)c1ccc(-c2ccc(O)cc2)cc1 | -34% (inactive)
36 | CCOC(=O)c1c(-c2ccc([N+](=O)[O-])cc2)c(C#N)n(-c2ccccc2)c1C | -7.95% (inactive)
37 | COc1ccccc1N1C(Cl)C(=O)C1c1c[nH]c2ccccc12 (stereo not given) | 4.4% (inactive)
38 | CCCCN=Cc1ccc(Cl)cc1 | 6.5% (inactive)
39 | Cc1cc(C[C@H]2O[C@@H]3OC(C)(C)O[C@@H]3[C@H]3OC(C)(C)O[C@H]32)c2ccccc2n1 | -4.2% (inactive)
40 | O=C(O)C1=C(c2ccccc2)C=C(c2ccccc2)C1 | -33% (inactive)
